Here are results for 13 compounds from PubChem BioAssay (NCI).

Structures are written as SMILES. The panel holds about 83,000 compounds, 20% with a hit somewhere; the sample as a whole holds those more often.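 Results are percent growth after 48 hours of single-concentration exposure. 100 means growth as in untreated cells, lower positive values show inhibition; negative values down to -100 show cell death.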 Unmarked numbers belong to inactive results. Active and inactive are the calls of the source. How the source made its calls: active means growth percent below 10; inactive means the rest.

Common to all, as to assay: NCI-60 one-dose screen, 48 h (100 = growth as untreated, 0 = no growth, -100 = all killed)
What all share (conditions): 10 µM unless noted

In experiment [1] the test system is HCT-15 colon.
The subject of experiment [2] is HT29 colon.
Experiment [3] concerns SNB-75 CNS.
Experiment [4] relates to SNB-19 CNS.
The subject of experiment [5] is U251 CNS.
The subject of experiment [6] is SK-MEL-5 melanoma.
Experiment [7] has as its system UACC-62 melanoma.
Experiment [8] concerns LOX IMVI melanoma.
In experiment [9] the test system is SK-MEL-28 melanoma.
Experiment [10] concerns PC-3 prostate.

As for `CN1CCN(CCOc2ccc(-c3cnc4c(-c5ccc(C(F)(F)F)cc5)cnn4c3)cc2)CC1`, the growth in experiment [1] was -33.6% (active); in [2], -15.5% (active); in experiment [3] it was 96.1%; in [4], 61.4%; in experiment [5] it was 1.48% (active); in [6], 64.4%. The growth in experiment [7] was 72.4%; in [8], -89.9% (active); in experiment [9] it was 85.1%.

On to `O=c1nc(Nc2nc3ccccc3s2)[nH]c(=O)c2ccccc12`, for which the growth was 99.2% in [1]; 108% in experiment [2]; 76.5% in experiment [3]; 95.6% in [4]; 98.6% in [5]; 99.6% in [6]. In addition, the growth in experiment [7] was 99%; in experiment [8] it was 95.7%; in experiment [9], 110%.

For the compound `COC(=O)c1c2c(c(C)[n+]([O-])c1C)C(=O)C=CC2=O`, the growth in [1] was -64.8% (active); in experiment [2], 0.769% (active); in experiment [3], -49.1% (active); in [4], -23.8% (active); in experiment [5], -40.8% (active); in experiment [6], -98.5% (active). The growth is -72.8% (active) in experiment [7], -86% (active) in [8] and -82.9% (active) in [9].

`O=C(Nc1ccccc1O)c1ccccc1Nc1ccnc(C(F)(F)F)c1`: the growth in [1] was 104%; in experiment [2], 124%; in experiment [3] it was 90.7%; in [4], 107%; in experiment [5], 102%; in experiment [6], 70.7%. The growth is 57.7% in experiment [7], 89.3% in [8] and 117% in experiment [9].

As to `O=C(Cn1cc(CN2C(=O)c3ccccc3S2(=O)=O)nn1)Nc1cccc(Cl)c1`, the growth is 98.2% in experiment [1]; 109% in experiment [2]; 87.8% in experiment [3]; 115% in experiment [4]; 112% in [5]; 106% in experiment [6]. The growth in [7] was 97.4%; in experiment [8], 89.5%; in experiment [9], 105%.

On to `CCCCCCCCCCCCCCCCCCOc1ccccc1CC(=O)OCC[N+]1(C)CCOCC1`, for which the growth was 90% in experiment [1]; 47.9% in [2]; 19.7% in experiment [3]; 54.4% in experiment [4]; 30.1% in [5]; 79.8% in experiment [6]. The figures for the growth in experiment [7], in experiment [8] and in experiment [9] were 60.8%, 55.9% and 85.7%, respectively.

As for `Nc1c(C(=O)Nc2ccncc2)sc2nc3c(cc12)CCCCC3`, the growth in experiment [1] was 64%; in experiment [2] it was 52.9%; in experiment [3] it was 93.5%; in [4], 95.9%; in experiment [5], 83.7%; in experiment [6], -0.0144% (active). The growth in experiment [7] was 80.7%; in [8], 84%; in [9], 82.5%.

For the compound `CCOC(=O)c1c(NC(=O)c2ccc(OC)cc2)sc2c(CN(C)C)c(O)ccc12`, the growth in experiment [1] was 52.5%; in experiment [2], 13.9%; in experiment [3], 67.7%; in [4], 89%; in experiment [5] it was 79.5%; in experiment [6], 81.3%. For the same compound, the growth in [7] is 95.7%; in experiment [8], 61.3%; in experiment [9], -30.4% (active).

For `O=C1OCC2=C1C(c1cccc(C(F)(F)F)c1)c1cc3c(cc1N2CCO)OCO3` (stereo not drawn), the growth is 25.2% in experiment [1]; 6.68% (active) in [2]; 19% in experiment [3]; 30.1% in [4]; 21% in experiment [5]; 20% in [6]. The growth in experiment [7] was 48.4%; in experiment [8], 40.6%; in [9] it was 57.3%.

Regarding `Cc1ccc(-c2nc(C(Cl)Cl)nc3cc(C)nn23)cc1`, the growth was -2.36% (active) in [1]; 3.2% (active) in experiment [2]; -11.5% (active) in [3]; 25.1% in [4]; 4.27% (active) in [5]; 44.8% in experiment [6]. The growth is 59.5% in [7], 52% in experiment [8] and 38.4% in [9].

In the case of `CCCCN1C(=O)/C(=c2\sc3n(c2=O)NC2C(N=3)N(CC)C(=O)N2CC)c2ccccc21` (stereo not drawn), the growth was 33.5% in experiment [1]; 16% in [2]; 11.2% in experiment [3]; 61.9% in [4]; 33.8% in experiment [5]; 45.1% in [10]. Further, the growth in experiment [6] was 55%; in experiment [7], 37.4%; in [8], 47.6%; in experiment [9] it was 65.6%.

Take `CCOC(=O)CSc1nc2sc3c(c2c(=O)n1-c1ccc([N+](=O)[O-])cc1)CCCCC3`: the growth in experiment [1] is 85.1%; in [2], 78.6%; in experiment [3], 11%; in [4], 78.8%; in experiment [5] it was 53.5%; in experiment [6], 88.7%. The results for the growth in [7], in [8] and in experiment [9] were 74.9%, 79.6% and 84.1%, respectively.

Consider `CCOC(=O)Cn1c(=O)c2c3ccccc3n(C)c2n2nnc(-c3ccccc3)c12`, for which the growth is 114% in experiment [1]; 89.1% in experiment [2]; 105% in experiment [3]; 115% in experiment [4]; 87.8% in [5]; 74.1% in experiment [6]. Besides, the growth in [7] was 72.8%; in experiment [8], 86.2%; in experiment [9], 86.6%.
